We go through 86 compounds from PubChem BioAssay AID1053197 (The Scripps Research Institute Molecular Screening Center, 2014).

Out of some 370,000 compounds screened, about 2,600 (0.7%) were called active. The entries come from a sample that favours actives as a whole. Values without a mark were called inactive.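 Rule for the calls: active = inhibition above a cutoff: mean of compounds within the control limits plus 3 SD of those (cut at about 17% in these data); inactive = the rest.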

For this assay, the target named is Sialate O-acetylesterase (Homo sapiens) (UniProt Q9HAT2). Briefly: human SIAE inhibitors, primary screen, biochemical, fluorescence polarization, FP-Rh probe, 1536-well HTS (AID 1053197).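 Note: 0% = plate median of compound wells and 100% = probe without SIAE protein.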 Conditions: SIAE FP-Rh probe binding, at 9.66 µM, stronger effect = higher value.
Sialate O-acetylesterase (Homo sapiens), sequence (Q9HAT2 whole entry, looked up): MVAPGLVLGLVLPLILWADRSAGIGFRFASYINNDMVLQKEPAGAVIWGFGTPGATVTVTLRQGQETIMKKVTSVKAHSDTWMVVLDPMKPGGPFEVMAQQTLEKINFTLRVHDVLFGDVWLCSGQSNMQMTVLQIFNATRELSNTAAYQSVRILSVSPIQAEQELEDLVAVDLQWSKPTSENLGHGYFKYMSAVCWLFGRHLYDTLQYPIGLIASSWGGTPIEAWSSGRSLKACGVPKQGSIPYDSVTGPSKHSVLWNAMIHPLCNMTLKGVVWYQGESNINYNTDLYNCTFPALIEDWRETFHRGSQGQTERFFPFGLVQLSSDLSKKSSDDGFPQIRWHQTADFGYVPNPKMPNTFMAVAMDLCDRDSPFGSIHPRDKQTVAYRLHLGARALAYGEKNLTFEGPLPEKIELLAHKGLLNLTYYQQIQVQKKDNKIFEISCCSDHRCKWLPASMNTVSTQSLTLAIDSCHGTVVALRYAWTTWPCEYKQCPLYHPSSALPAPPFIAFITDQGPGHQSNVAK
As for `Cc1nc(-c2ccc(Cl)cc2)sc1C(=O)NN`, the inhibition was 17.1% (active).

As for `CCOc1ccccc1Nc1ccc(C(=O)O)cc1[N+](=O)[O-]`, the inhibition is 17.1% (active).

With `O=C(CSc1nc2ccccc2nc1N1CCCCC1)N1CCN(S(=O)(=O)c2cccc([N+](=O)[O-])c2)CC1`, the inhibition was 1.34%.

Regarding `CCC1C(=O)NCCN1C(=O)c1ccc2nc(Cc3ccc(OC)cc3)oc2c1` (stereo unspecified), the inhibition was -0.21%.

Turning to `O=C(OCC#CCSc1nnc(-c2ccco2)o1)c1ccc(F)cc1`, the inhibition is -3.86%.

On to `Cc1ccnc(NS(=O)(=O)c2ccc(NC(=O)c3ccc(S(=O)(=O)N4CCOCC4)cc3)cc2)n1`, for which the inhibition is 21% (active).

Consider `Cc1ccc(NC(=O)Nc2cc(C)nn2-c2ccccc2)cc1`, for which the inhibition was 0.39%.

Take `O=C1CC[C@@H](COc2ccc3[nH]cc(-c4ccccc4)c3c2-c2ccccc2)N1`: the inhibition was 3.06%.

As to `Cc1cc(C)cc(NC(=S)NCCCN2CCOCC2)c1`, the inhibition was -2%.

For the compound `CCOC(=O)C1Sc2[nH]c(=O)sc2C(c2ccc(Cl)cc2)C1C(=O)OCC` (stereo unspecified), the inhibition is 24.7% (active).

On to `FC(F)(F)c1cccc(Cn2ccc3ccc(-c4ccc5ccn(Cc6ccccc6)c5c4)cc32)c1`, for which the inhibition was -4.98%.

For the compound `CC(=O)OC12CCCN(C1)/C(=C/c1ccncc1)C2` (stereo unspecified), the inhibition was 0.93%.

As to `CCOc1ccc(/C=N/OCC(=O)NCc2cccs2)cc1`, the inhibition was -7.11%.

In the case of `CCOC(=O)C1CSCCS(=O)(=O)N1Cc1ccc(Cl)cc1` (stereo unspecified), the inhibition was -6.12%.

With `CC1CN(/C=C/C(=O)C(F)(F)F)CC(C)O1` (stereo unspecified), the inhibition is 2.43%.

In the case of `O=S1(=O)c2c(NCc3ccco3)cccc2Oc2ccccc2CN1Cc1cn(Cc2cccc(C(F)(F)F)c2)nn1`, the inhibition was -2.9%.

As to `CCOC(=O)[C@]12CCCC=C1N(Cc1ccc(OC)cc1)C(=O)[C@@H]2CC(=O)NCc1cccs1`, the inhibition is 0.94%.

On to `C/C(=N\NC(=O)CNc1cccc2ccccc12)c1ccc(Br)s1`, for which the inhibition is -5.3%.

On to `COc1ccc(C#CCNCc2ccc(OC)cc2OC)cc1`, for which the inhibition is 3.3%.

With `COc1ccc(OC)c(CN2CCN(C(=O)CNC(=O)c3cc(C)cc(C)c3)CC2)c1`, the inhibition was 21.8% (active).

`COC(=O)[C@]12C[C@H](CC(=O)NCc3ccccc3)C(=O)N(Cc3ccccc3)C1=C[C@H](COCc1ccccc1)O[C@@H]2C`: the inhibition was -4.26%.

On to `Cc1cccc(C2c3c(n(C)c(=O)n(C)c3=O)N=C3c4ccccc4C(=O)C32)c1` (stereo unspecified), for which the inhibition is 17.7% (active).

`C=C1C(C(C)C)N(C)C2=NC(c3ccccc3)CC(=O)N12` (stereo unspecified): the inhibition is 6.93%.

As for `O=C(N1CCOCC1)N1CC[C@H]2[C@H](CCCN2Cc2ccc(F)cc2)C1`, the inhibition was 0.67%.

For `COc1ccc(S[C@]2(C(=O)N(C)C)CC(=O)N(c3ccc(OC)cc3)[C@@H]2c2ccc(OC)cc2)cc1`, the inhibition was -0.86%.

For the compound `Oc1ccc2ccc3cccc[n+]3c2c1`, the inhibition was 17.1% (active).

In the case of `COc1ccccc1/C=C/CN1CCC(CO)(Cc2ccccc2)CC1`, the inhibition is -3.81%.

In the case of `CN[C@H]1C[C@H]2c3cc(N4CCOCC4)ccc3CCN2C[C@H]1[C@H](C)O`, the inhibition is 3.31%.

Consider `O=C(CSc1ccc(-c2ccco2)nn1)Nc1cccc(F)c1`, for which the inhibition is 17.1% (active).

On to `COc1ccc(N2CCN(c3ccc([N+](=O)[O-])nc3)CC2)cc1`, for which the inhibition was 27.9% (active).

As to `Cc1ccc(CN2CCCCC(NC(=O)C3CCCCC3)C2=O)cc1` (stereo unspecified), the inhibition was -2.58%.

Consider `C[C@H]1[C@H](NC(=O)c2cccc(N(C)C)c2)CC[C@@]23CCCN2C(=O)CCC[C@@H]13`, for which the inhibition is 0.13%.

With `COc1ccc([C@H]2OC(=O)C[C@H]2C(=O)N2CCN(c3ccccc3F)CC2)cc1OC`, the inhibition was -5.68%.

Take `NCCCNC(=S)NCCCN(Cc1ccc(Cl)cc1)c1ccc(Br)cn1`: the inhibition was -4.09%.

For `C[C@H](C(=O)N(C)c1ccccc1)[C@@H](O)c1ccc2ccccc2c1`, the inhibition is 3.1%.

Turning to `COCCOC(=O)c1sc(=S)n(CCOC)c1N`, the inhibition was 35.8% (active).

On to `COC[C@@H]1CCCN1c1ccc2c(c1)O[C@H](C)CCN(C1CC1)S2(=O)=O`, for which the inhibition was -0.33%.

Regarding `Cc1cc2ccccc2n1CCNC(=O)COc1ccc2ccccc2c1`, the inhibition is 27.9% (active).

For the compound `CC(=O)Nc1nc2ncccn2c1-c1ccc(C(F)(F)F)cc1`, the inhibition is 4.66%.

With `CN(C(=O)c1cccc(NC(=O)Cc2cccc([N+](=O)[O-])c2)c1)C1CCCCC1`, the inhibition is -12.1%.

As to `C=CCN1C(C(=O)OC)CN(Cc2cn(Cc3ccccc3)nn2)CCS1(=O)=O` (stereo unspecified), the inhibition is 5.02%.

Turning to `O=C(OCc1nc2ccccc2[nH]1)C1CCCCC1`, the inhibition is 0.98%.

With `CNS(=O)(=O)c1ccc2c(c1)[nH]c(=S)n2C`, the inhibition was 18.6% (active).

Turning to `CC1CC(C)CN(C(=O)CSc2nnc(CSc3ncccn3)n2C)C1` (stereo unspecified), the inhibition was -4.27%.

For the compound `Nn1c(SCC(=O)N2c3ccccc3Sc3ccccc32)nnc1-c1n[nH]c2c1CCC2`, the inhibition was -8.15%.

Take `CCOC(=O)[C@]12CCCC3=C1N(CCC3)C(=O)[C@@H](CC(=O)NCC13CC4CC(CC(C4)C1)C3)C2`: the inhibition was -1.2%.

Regarding `CCCCn1c(N)c(N(CCC(C)C)C(=O)c2ccc([N+](=O)[O-])o2)c(=O)[nH]c1=O`, the inhibition was 1.61%.

As for `O=C(Nc1cccc(Cl)c1N1CCOCC1)c1cccnc1`, the inhibition was -7.61%.

On to `CCCCC[C@H](C)N1C[C@@H](COCc2ccccc2)Oc2cc(N3CC[C@@H](N(C)C)C3)ccc2S1(=O)=O`, for which the inhibition was 23.3% (active).

Consider `CC(C)CSc1nnc(-c2cccnc2)n1Cc1ccccc1`, for which the inhibition was 0.87%.

Regarding `COC(=O)CC1CCc2cc(C)cc(C(CC(C)C)NC(=O)[C@H](CC(C)C)NC(=O)OCc3ccccc3)c2O1` (stereo partly specified), the inhibition was 4.19%.

Regarding `COc1ccc(CSc2nnc(-c3cccc(C)c3)n2C)cc1`, the inhibition was 4.99%.

Take `COc1cc(OC)cc(C(=O)NCC(=O)N2CCCCCCC2)c1`: the inhibition was 0.93%.

Regarding `CCCCNC(=O)C[C@H]1C(=O)N(Cc2ccc(OC)cc2)C2=CCCC[C@@]21C(=O)OCC`, the inhibition was -2.41%.

For `O=C1CCCC(O)=C1N=Nc1ccc(S(=O)(=O)N2CCOCC2)cc1`, the inhibition was 32.3% (active).

As to `CC(C)(C)c1ccc(C(=O)Nc2cc(Cl)c(Br)cc2C(=O)O)cc1`, the inhibition was -77.3%.

Consider `CC(=O)NS(=O)(=O)c1ccc(N/C(N)=N/c2nc(C)cc(C)n2)cc1`, for which the inhibition is -5.5%.

Regarding `O=C(CCn1nnc2ccccc2c1=O)N[C@@H](Cc1c[nH]c2ccccc12)C(=O)O`, the inhibition is 2.35%.

For the compound `Cc1ccc(O)c(NC(=O)c2cc(-c3ccco3)on2)c1`, the inhibition is 3.18%.

As to `CC[C@@H](CCC(=O)N(c1ccccc1)c1ccccc1)C1CC1`, the inhibition was -1.88%.

As for `COc1ccc(-n2c(SCC(=O)NC3CCCC3)nnc2-c2ccncc2)cc1`, the inhibition was 6.27%.

As for `C#CCN([C@H](C(=O)OC)C(C)CC)S(=O)(=O)c1ccccc1Br` (stereo partly specified), the inhibition was -0.84%.

On to `COC(=O)C1=C(NC(=O)C(C)(C)C)CCS1`, for which the inhibition is 17.4% (active).

Regarding `NC(=O)C1(N2CCCCC2)CCN(C(=O)c2ccc(C#Cc3ccccc3)o2)CC1`, the inhibition is -5.47%.

For the compound `Cc1ccc(-c2nnc(SCC(=O)Nc3ccc(Oc4ccccc4)cc3)n2Cc2ccco2)cc1`, the inhibition is -0.26%.

With `CC(CCN1CCC(C(O)(c2ccccc2)c2ccccc2)CC1)Oc1ccc(C(F)(F)F)cc1` (stereo unspecified), the inhibition was 8.83%.

Take `COC(=O)c1ccccc1SC1CC(=O)N(c2cccc(C)c2)C1=O` (stereo unspecified): the inhibition is -0.8%.

With `CCOc1ccc(Oc2c(Cl)cnn(-c3ccc(C)cc3)c2=O)cc1`, the inhibition was -1.82%.

Consider `COc1ccc(C(=O)CSc2nnc(-c3cnccn3)n2-c2ccc(C)cc2)cc1`, for which the inhibition is 4.14%.

For `Clc1ccc(-n2c(SC/C=C/c3ccccc3)nnc2-c2ccco2)cc1`, the inhibition is 6.61%.

In the case of `Oc1ccc(/C=C/c2c(F)cccc2F)c2cccnc12`, the inhibition was 9.1%.

`CC(C)CNc1cccc2c1S(=O)(=O)N(Cc1cn(Cc3ccc(Cl)cc3)nn1)Cc1ccccc1O2`: the inhibition is 3.21%.

With `CCCCCCCCNS(=O)(=O)/C=C/c1cc(C)ccc1CNC(=O)OC(C)(C)C`, the inhibition is -1.33%.

Consider `Cc1[nH]c2ccccc2c1C(=O)CN1CC(C)CC(C)C1` (stereo unspecified), for which the inhibition is -1.61%.

Turning to `COC(=O)c1c(C(=O)OC)c2n(c1C)CCS2`, the inhibition is -0.54%.

On to `COCCN(C(=O)c1ccco1)c1nnc(-c2ccc(OC)cc2)s1`, for which the inhibition was -0.46%.

Turning to `CC(CCN1CCC(C(O)(c2ccccc2)c2ccccc2)CC1)Oc1ccc(Cl)cc1` (stereo unspecified), the inhibition is -3.91%.

For `COc1ccc2[nH]c3c(C)c4cc[n+](C)cc4c(C)c3c2c1`, the inhibition is 3.4%.

As for `O=C(O)c1ccccc1N=N/C(=N/Nc1cc(S(=O)(=O)O)ccc1O)c1ccccc1`, the inhibition was 28.9% (active).

Consider `Cc1cc2ccccn2c1C(=O)c1cccc(F)c1`, for which the inhibition is 18.5% (active).

As for `NNc1nc2c(Cl)cccc2s1`, the inhibition is 17.2% (active).

With `COc1ccc(N)c(C)c1`, the inhibition was 15.1%.

Turning to `Cc1ccc(-n2c(SCC(=O)Nc3ccc(S(=O)(=O)Nc4nccs4)cc3)nnc2-c2cccnc2)cc1`, the inhibition is -10.3%.

On to `COc1cccc(N(C)C(=O)[C@@H](C)[C@@H](O)c2ccc3ccccc3c2)c1`, for which the inhibition is -4%.

Take `COc1cc(C(=S)NC2CCCCC2)ccc1O`: the inhibition was 2.61%.

As to `C=CCN(Cc1ccc2c(c1)OCO2)C(C#CC1CC1)C(C)(C)C` (stereo unspecified), the inhibition was 4.36%.
